Source: PubChem BioAssay
Results filed as inconclusive are left out. Active and inactive are the calls of the source. Unless noted, cut-off not given; nearly all actives show AC50 up to about 26 µM.

test: growth inhibition of DIPG cells – cell-based, MIPE4.0 library, CellTiter-Glo luminescence, qHTS (AID 1347066; cut-off not given, nearly all actives have AC50 up to about 30 µM); details: SU-DIPG-VI viability, CellTiter-Glo ATP luminescence
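Further: cells exposed to compound for 48 hours before readout.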

Row | SMILES | AC50 | outcome
1 | O=C(Nc1nnc(-c2ccco2)o1)c1cc(-c2ccccc2)nc2ccccc12 | 14.8 µM (active) | 
2 | COc1ccc2c(c1)CC[C@@H](CN(C)CC(=O)O)[C@H]2c1ccccc1 |  | inactive
3 | Oc1ccc([C@@H]2Oc3ccc(O)cc3[C@@H]3CCC[C@@H]32)cc1 |  | inactive
4 | CCS(=O)(=O)N1CC(CC#N)(n2cc(-c3ncnc4[nH]ccc34)cn2)C1 |  | inactive
5 | CO[C@@H]1C(N(C)C(=O)c2ccccc2)C[C@H]2O[C@]1(C)n1c3ccccc3c3c4c(c5c6ccccc6n2c5c31)C(=O)NC4=O (stereo partly specified) |  | inactive
6 | C[C@@H](Oc1cc(-n2cnc3ccc(CN4CCN(C)CC4)cc32)sc1C(N)=O)c1ccccc1C(F)(F)F | 18.7 µM (active) | 

test: JHH-DIPG-1 glioma cell viability, MIPE5.0 library, CellTiter-Glo luminescence, qHTS (AID 1347067); details: JHH-DIPG-1 glioma viability, CellTiter-Glo ATP luminescence

Row | SMILES | AC50 | outcome
7 | COc1cc(N2CCN(C)CC2)ccc1Nc1ncc2c(n1)N(C)c1ccccc1C(=O)N2C | 14.8 µM (active) | 
8 | Cc1c(-c2ccnn2C)cc(C(=O)NCc2ccc(S(C)(=O)=O)cn2)c(=O)n1-c1cccc(C(F)(F)F)c1 |  | inactive
9 | COC1CCC(N2C(=O)CNc3ncc(-c4ccc(C(C)(C)O)nc4)nc32)CC1 (stereo unspecified) | 16.6 µM (active) | 
10 | CN1CCN(C2CCC(n3cc(-c4ccc(Oc5ccccc5)cc4)c4c(N)ncnc43)CC2)CC1 (stereo unspecified) | 7.42 µM (active) | 
11 | CN1CCN(C(=O)[C@H]2[C@@H](C(=O)O)[C@H]3CC[C@@H]2O3)CC1 |  | inactive
12 | C[C@@H]1COCCN1c1cc(-c2ccnn2C)c2ccnc(-c3ccn[nH]3)c2n1 | 5.25 µM (active) | 
13 | C[C@@H](OC[C@@]1(c2ccccc2)CC[C@]2(CCC(=O)N2)CN1)c1cc(C(F)(F)F)cc(C(F)(F)F)c1 | 14.8 µM (active) | 
14 | COC(=O)c1ccc([C@H]2c3[nH]c4ccccc4c3C[C@H](C(=O)OC)N2C(=O)CCl)cc1 | 2.35 µM (active) | 
15 | COc1c(C)cc(NC(=O)c2nn(Cc3ccc(F)cc3)c3c2CN(C(=O)c2ccc[nH]2)C[C@]3(C)C(N)=O)cc1C |  | inactive
16 | O=C([O-])C[O-].[Pt+2] |  | inactive
17 | COc1cccc(-c2c(C)n(Cc3c(F)cccc3C(F)(F)F)c(=O)n(C[C@H](NCCCC(=O)O)c3ccccc3)c2=O)c1F |  | inactive
18 | CNCCCOc1cc(F)c(-c2c(Cl)nc3ncnn3c2N[C@@H](C)C(F)(F)F)c(F)c1 | 0.105 µM (active) | 
19 | COCCNCc1ccc(-c2cc3nccc(Oc4ccc(NC(=S)NC(=O)Cc5ccc(F)cc5)cc4F)c3s2)nc1 | 7.42 µM (active) | 
20 | O=c1c(-c2ccc(O)cc2)coc2c([C@@H]3O[C@H](CO)[C@@H](O)[C@H](O)[C@H]3O)c(O)ccc12 |  | inactive
21 | Cc1c(NC(=O)c2cc3c(s2)CCCC3)cccc1-c1cn(C)c(=O)c(Nc2ccc(C3C(=O)N(C)CCN3C)cc2)n1 (stereo unspecified) | 18.6 µM (active) | 
22 | COc1ccc2c(c1)CC[C@@H](CN(C)CC(=O)O)[C@H]2c1ccccc1 |  | inactive
23 | COc1ccc2[nH]c(C(=O)N3CCC(CC(C)(C)O)CC3)cc2c1 |  | inactive
24 | Cc1ccc(-c2nn(C(C)(C)CNC(=O)c3ccncc3)c3ncnc(N)c23)cc1 | 13.2 µM (active) | 

Row | SMILES | AC50 | outcome
25 | N[C@@H](CCC(=O)O)C(=O)N[C@@H](Cc1c[nH]c2ccccc12)C(=O)O |  | inactive
26 | CCS(=O)(=O)N1CC(CC#N)(n2cc(-c3ncnc4[nH]ccc34)cn2)C1 |  | inactive
27 | NC(=O)[C@H]1CCS[C@@H]2C[C@]3(CCCN3C(=O)Cc3ccc(NC(=O)COc4ccc(Cl)cc4Cl)cc3)C(=O)N12 | 16.6 µM (active) | 
28 | Nc1cc(COc2c(Cl)cc(C[C@H](N)C(=O)O)cc2Cl)c2oc(-c3ccccc3)nc2c1 |  | inactive
29 | CC[C@H](NC(=O)[C@H](CS(=O)(=O)CC1CC1)N[C@@H](c1ccc(F)cc1)C(F)(F)F)C(=O)C(=O)NC1CC1 |  | inactive
30 | COc1ccc(S(=O)(=O)N[C@@H](CNc2nc(C)nc(N3CCC(c4ccc5c(n4)NCCC5)CC3)c2C)C(=O)O)cc1 |  | inactive
31 | Cc1nnc(C[C@@H]2C=C(c3ccc(Cl)cc3)c3ccccc3-n3c(C)nnc32)o1 | 18.6 µM (active) | 
32 | O=C1NC(=O)[C@@H](c2c[nH]c3ccccc23)[C@H]1c1cn2c3c(cccc13)CCC2 | 1.66 µM (active) | 
33 | O=C(Nc1nccs1)C(c1cc(F)ccc1O)N1Cc2ccccc2C1=O (stereo unspecified) |  | inactive
34 | Fc1ccc2[nH]ccc2c1-c1nc(N2CCOCC2)c2sc(CN3CCN(CC4CC4)CC3)cc2n1 | 23.5 µM (active) | 
35 | CCc1c(C(=O)NNC(=O)[C@@H](O)c2cc(F)cc(F)c2)ccc(O)c1C |  | inactive
36 | C=CC(=O)N1CCC[C@H](n2c(=O)n(-c3ccc(Oc4ccccc4)cc3)c3c(N)ncnc32)C1 | 0.742 µM (active) | 
37 | CCC[C@H](N[C@H]1CCc2cc(F)cc(F)c2C1)C(=O)Nc1cn(C(C)(C)CNCC(C)(C)C)cn1 | 23.5 µM (active) | 
38 | CCCCCCCCCCCCCCCCOCCCOP(=O)(O)COC(CO)Cn1ccc(N)nc1=O (stereo unspecified) |  | inactive
39 | CN[C@@H](C)C(=O)N[C@H](C(=O)N1CCC[C@H]1c1nc(C(=O)c2ccc(F)cc2)cs1)C1CCCCC1 |  | inactive
40 | COc1ccc(C(=O)N2CCN(C(=O)/C=C/c3ccc(Br)cc3)CC2)cc1 |  | inactive
41 | COc1ccc2[nH]c3c(c2c1)CCN[C@]31CS[C@@H]2c3c(OC(C)=O)c(C)c4c(c3[C@H](COC1=O)N1[C@@H]2[C@H]2c3c(cc(C)c(OC)c3O)C[C@@H]([C@@H]1O)N2C)OCO4 | 0.00135 µM (active) | 
